USP2a inh: blocks human ubiquitin-specific protease USP2a; O75604; USP2 core, Ub-CHOP2 coupled fluorogenic reporter, 485/531; 330,000 tested, 0.01% active; Potency, µM (titrated, usually from 38.3 µM), actives largely listed as inhibitors; AID 463254
Target sequence (O75604 whole entry, looked up): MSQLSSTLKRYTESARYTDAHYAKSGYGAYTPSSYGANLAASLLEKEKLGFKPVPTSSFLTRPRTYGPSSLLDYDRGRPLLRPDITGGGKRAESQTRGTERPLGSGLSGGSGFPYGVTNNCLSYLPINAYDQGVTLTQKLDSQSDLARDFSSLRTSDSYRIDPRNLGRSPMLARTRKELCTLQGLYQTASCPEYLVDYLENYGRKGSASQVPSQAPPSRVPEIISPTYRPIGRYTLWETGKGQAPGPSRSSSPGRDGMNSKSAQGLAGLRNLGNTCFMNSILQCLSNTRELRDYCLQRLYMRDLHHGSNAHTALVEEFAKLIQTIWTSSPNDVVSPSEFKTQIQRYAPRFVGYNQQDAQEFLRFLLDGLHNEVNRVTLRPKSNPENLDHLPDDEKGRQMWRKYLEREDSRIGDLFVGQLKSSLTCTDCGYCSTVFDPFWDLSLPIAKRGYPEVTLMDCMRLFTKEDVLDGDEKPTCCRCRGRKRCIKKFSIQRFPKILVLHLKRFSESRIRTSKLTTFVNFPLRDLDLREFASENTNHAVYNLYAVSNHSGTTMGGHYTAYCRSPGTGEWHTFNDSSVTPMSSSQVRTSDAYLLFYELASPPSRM
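Deubiquitinase activity read as fluorescence (485/531 nm) after Ub-CHOP2 cleavage activates the enterokinase reporter on its substrate; USP2 core 10nM, Ub-CHOP2 and substrate 25nM each, 30min compound preincubation then 60min RT; data normalized to NEM, curves fitted.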
Coupling enz: inhibits coupling enzyme system, counter-screen for aldolase hits; coupling enzyme system counterscreen, AmpLite Red fluorescence; activity change, negative = inhibition, % at 58.2 µM, hits read low; 290,000 tested, 0.67% active; in the data active means activity change below about -30%
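Counterscreen lacking aldolase: glyceraldehyde-3-phosphate coupling-enzyme reagent preincubated 10 min at RT with compound (at 57.5 uM final), then substrate/coupling system with AmpLite Red added; fluorescence read at 525/598 nm after 20 min RT.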
VDR inhibitor: vitamin D3 receptor (human) inhibition | P11473 | VDR-SRC2-3 peptide fluorescence polarization, 2 h | Potency, µM, usual class: inhibitors | 400,000 tested, 0.93% active
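VDR–SRC2-3 interaction, FP format. Cmpds 23 nl via pintool, brief spin, 2 h ambient incubation.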
USP1 inh: inhibitors of human USP1/UAF1 deubiquitinase; recombinant USP1/UAF1, Ub-Rhodamine cleavage fluorescence; Potency, µM (highest dose often 57.1 µM), most hits filed as inhibitors; 390,000 tested, 0.23% active; further: nearly all actives have a fitted effect of over 60% in size
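USP1/UAF1 complex (1 nM) preincubated 15 min at room temperature with compound, then Ub-Rho substrate (150 nM final) added. Kinetic fluorescence at 480/540 nm over 6 reads at 60 s intervals; 50 mM HEPES pH 7.8, 0.5 mM EDTA, 0.1 mg/ml BSA, 1 mM TCEP, 0.01% Tween-20.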
PLK1 PBD block: blocks phosphopeptide binding to human PLK1 polo-box domain | P53350 | Plk1 PBD binding of FITC phosphopeptide, fluorescence polarization | Potency, µM, most hits filed as inhibitors | 360,000 tested, 2.8% active; further: series mostly up to about 57 µM; nearly all actives have a fitted effect of over 65% in size
GALK inhibitor: inhibitors of human galactokinase; P51570; Purified GALK, Kinase-Glo residual ATP luminescence; Potency, µM (series often up to 57.5 µM), most hits filed as inhibitors; 270,000 tested, 0.007% active; AID 1868
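Luminescence from leftover ATP (Ultra-Glo luciferase/luciferin) served as read-out after a 1 h room-temperature reaction of 5 nM GALK with 35 uM ATP and 100 uM galactose.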
Of the large screens only hits and unclear results are named; the others gave an inactive call. Rows were chosen to be rich in hits. Some 3.2% of all compounds tested hit in one or more screens of this group. Unless noted, the call rests on the fitted dose curve; in most records, active means well fitted curve in the direction sought with a large enough effect; inconclusive means small, poorly fitted or top-dose-only effect, or another doubt; inactive means no such curve, though single readings can be large; an effect the other way counts as inactive or inconclusive.

CCC(CC)NC(=O)c1cc(S(=O)(=O)N2CCCCC2)ccc1N1CCOCC1	none (no result: Coupling enz, GALK inhibitor)
CCc1ccc(N2CC(C(=O)N/N=C/c3ccccc3)CC2=O)cc1 (stereo unspecified)	VDR inhibitor inconclusive, USP1 inh inconclusive, PLK1 PBD block 27µM (no result: USP2a inh, Coupling enz, GALK inhibitor)
CC(Oc1cccc(Cl)c1)C(=O)NCc1ccc(S(N)(=O)=O)cc1 (stereo unspecified)	VDR inhibitor inconclusive, PLK1 PBD block 19µM
O=C(CCCn1nnc2ccccc2c1=O)N[C@H](C(=O)O)c1ccccc1	none
CCc1nnc(NC(=O)c2ccc(S(=O)(=O)N3CCCC3)cc2)s1	none
COc1ccc(NC(=S)NC(NC(=O)/C=C/c2ccccc2)C(Cl)(Cl)Cl)cc1 (stereo unspecified)	none
NS(=O)(=O)c1ccc(N=Nc2ccc(=O)[nH]c2O)cc1	Coupling enz -32, USP1 inh inconclusive, PLK1 PBD block 27µM
O=C(Nc1nc(-c2ccccc2)cs1)c1ccccc1F	none
COCCNC(=O)CCC1CCN(Cc2cccc(-c3ccc(C)o3)c2)CC1	none
Cc1nc2c3ccccc3nc(NNC(=O)CCC(=O)NCCN3CCN(c4ccccc4F)CC3)n2n1	PLK1 PBD block 30µM (no result: Coupling enz)
COc1ccc2cc(C(=O)NCc3ccco3)c(=O)oc2c1	none
COc1ccccc1C(=O)NC(=S)Nc1cccc2cc(O)ccc12	none (no result: USP2a inh, Coupling enz, GALK inhibitor)
Cc1oc(CSCCSCc2cc(C(=O)O)c(C)o2)cc1C(=O)O	none
Cc1cccc(CS(=O)(=O)Cc2ccc(C(=O)NC(C)c3ccccc3)o2)c1 (stereo unspecified)	none
CC(C)(C)NC(=O)C(c1cccnc1)N(C(=O)c1ccc(Cl)nc1)C1CCCC1 (stereo unspecified)	Coupling enz -51
COc1ccc2[nH]c3c(=O)n(Cc4ccc(C(=O)N5CCCC5)cc4)c(=S)[nH]c3c2c1	VDR inhibitor inconclusive, PLK1 PBD block 24µM
COc1ccc(SCC(Cc2ccccc2)N2CCN(C)CCC2=O)cc1 (stereo unspecified)	none (no result: USP2a inh, USP1 inh, PLK1 PBD block, GALK inhibitor)
CCOc1nc(NCCO)nc(Nc2cc(Cl)ccc2OC)n1	PLK1 PBD block 27µM
Cc1ccc(-c2csc(NC(=O)c3cccc(C)c3)c2C(=O)O)cc1	PLK1 PBD block inconclusive (no result: USP2a inh, Coupling enz, GALK inhibitor)
O=C1CCC2S/C(=C/Nc3ccc(C(F)(F)F)cc3)C(=O)N12 (stereo unspecified)	PLK1 PBD block 9.47µM
CCN1CCN(C(=O)Cn2nc(C)c3sc4ccccc4c3c2=O)CC1	none
CCCC(=O)Nc1ccc2nn(-c3ccc(OC)cc3)nc2c1	VDR inhibitor inconclusive, PLK1 PBD block 21µM
CN(C1CCCCC1)S(=O)(=O)c1ccc(=S)[nH]c1	VDR inhibitor 50µM, PLK1 PBD block 21µM (no result: Coupling enz, GALK inhibitor)
COc1ccc(-n2ccnc2SCC(=O)Nc2cccc(OC)c2)cc1	none (no result: USP2a inh, Coupling enz, PLK1 PBD block, GALK inhibitor)
CC(C)c1ccc(Nc2c([N+](=O)[O-])c(=O)n(C)c3ccccc23)cc1	none
Cc1nnc2n(-c3ccccc3)c(=O)c3ccccc3n12	none (no result: USP2a inh, Coupling enz, GALK inhibitor)
O=C1N(c2ccc(Cl)cc2)C(c2ccccc2)N2CCCN12 (stereo unspecified)	VDR inhibitor inconclusive, PLK1 PBD block 19µM
COc1cc(C2N(c3cccc(Cl)c3)C(=O)C3CCCN32)cc(OC)c1OC (stereo unspecified)	none
CC(=O)Nc1ccc(S(=O)(=O)NCC(C)NS(=O)(=O)c2ccc(NC(C)=O)cc2)cc1 (stereo unspecified)	none
COc1ccc(S(=O)(=O)c2cn(CC(=O)Nc3ccccc3)c3ccc(Cl)cc3c2=O)cc1	none (no result: USP2a inh, Coupling enz, PLK1 PBD block, GALK inhibitor)
S=C1NCN(Cc2ccco2)CN1	none
CNc1nc(-c2ccccc2C)nc2ccccc12	VDR inhibitor 45µM (no result: USP2a inh, USP1 inh, PLK1 PBD block, GALK inhibitor)
CCn1c2c(c3cc(C(=O)O)ccc31)CCCC2=O	PLK1 PBD block 29.9µM
Cc1ccc(C(=O)CSc2ncn[nH]2)cc1	VDR inhibitor inconclusive, PLK1 PBD block 26.7µM
FC(F)(F)c1cc(N2CCOCC2)nc(-c2ccccc2)n1	VDR inhibitor inconclusive, PLK1 PBD block 27µM
COc1ccc(OC)c2sc(N3CCc4ccccc4C3)nc12	none
C=C(C)CC1N(c2cccc(OC)c2)C(=O)C2C(C(=O)O)C3C=CC21O3 (stereo unspecified)	PLK1 PBD block 27µM
COc1cc(C2N(c3ccccc3)CCN2c2ccccc2)cc(OC)c1OC	Coupling enz -36
Cc1ncc(S(=O)(=O)c2ccc(Cl)cc2)c(N)n1	VDR inhibitor inconclusive (no result: USP2a inh, Coupling enz, GALK inhibitor)
Cn1c(/C(C#N)=C/c2cccc(O)c2)nc2ccccc21	VDR inhibitor 79µM, PLK1 PBD block 27µM
O=C(C=Cc1ccccc1)Nc1ccccc1	none (no result: USP2a inh, Coupling enz, GALK inhibitor)
Nc1c(O)ccc2c1C(=O)c1ccccc1C2=O	none
O=C(COc1ccc(Br)cc1)NNC(=S)NC(=O)c1ccccc1[N+](=O)[O-]	none
COc1cc(NCCCCC(C)N)c2nccc(C)c2c1 (stereo unspecified)	USP1 inh inconclusive (no result: USP2a inh, Coupling enz, VDR inhibitor, GALK inhibitor)
COc1cc(Cl)c(C)cc1NC(=O)c1ccc2c(SCC(=O)O)c3c(nc2c1)CCCC3	VDR inhibitor inconclusive, PLK1 PBD block 42µM
Cc1ccc(NC(=S)Nc2ccc(S(=O)(=O)Nc3ncccn3)cc2)cc1Cl	none (no result: VDR inhibitor, USP1 inh, PLK1 PBD block)
COC(=O)c1cc(NC(=O)c2cccs2)ccc1N1CCOCC1	VDR inhibitor inconclusive, PLK1 PBD block 27µM
CCN(CC)CC(C(=O)N(CC)CC)P(=O)(c1ccccc1)c1ccccc1 (stereo unspecified)	none
COc1ccc(NC(=O)c2cc3ccccc3o2)cc1OC	VDR inhibitor inconclusive, PLK1 PBD block 24µM
CCOC(=O)c1c(NC(=O)C2C3C=CC(C3)C2C(=O)O)sc2c1CC(C)CC2 (stereo unspecified)	none
CCC(=O)Nc1cccc(-c2nnc(SCC(=O)c3ccccc3)n2C)c1	PLK1 PBD block 27µM
CCc1ccccc1N(CC(=O)N/N=C/c1ccc(OC(=O)OC)c(OC)c1)S(C)(=O)=O	PLK1 PBD block 24µM
Cc1cc(C)c(C)c(S(=O)(=O)N2C(=S)NC(=O)C2C(C)C)c1C (stereo unspecified)	PLK1 PBD block 26.7µM
Cc1ccc(-c2csc(NC(=O)c3ccccc3Cl)c2C(=O)O)cc1	none
COc1ccccc1N1CCN(C(=O)C(=O)c2cn(CC(=O)N3CCCC3)c3ccccc23)CC1	none
O=C(COc1cccc2c1CCN(Cc1ccc(Cl)cc1)C2=O)N1CCOCC1	none
CNc1ccc(Br)cc(C(=O)/C=C/c2ccc3c(c2)OCO3)c1=O	VDR inhibitor 79.4µM, USP1 inh inconclusive, PLK1 PBD block 18.9µM
Cc1cc(C)c(NC(=S)NCC2CCN(C(C)c3ccccc3)C2)c(C)c1 (stereo unspecified)	Coupling enz -49, VDR inhibitor 45µM, PLK1 PBD block 2.7µM
Cc1ccc(-n2cccc2/C=C2/C(=N)N3C(=NC2=O)SN=C3S(C)(=O)=O)cc1	PLK1 PBD block inconclusive
Cc1ccc(-c2csc3ncnc(Nc4ccc(N5CCOCC5)cc4)c23)cc1	PLK1 PBD block 27µM
c1coc(-c2ccc3ncnc(NCc4cccs4)c3c2)c1	none (no result: Coupling enz, VDR inhibitor, USP1 inh, PLK1 PBD block, GALK inhibitor)
Cc1ccc(NC(=O)COc2ccc(N3CC(C(N)=O)CC3=O)cc2)c(C)c1 (stereo unspecified)	none

Assay outcomes (PubChem BioAssay)
